Molecules are shown by their SMILES. The panel holds about 83,000 compounds, 20% with a hit somewhere; the sample as a whole holds those more often.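 Single-concentration screen, 48 h exposure, 96-well plates. Endpoint: percent growth. Below 10 = active.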 A number with no mark means an inactive call. The source made the active and inactive calls.

Among the test systems are NCI-H23 lung; NCI-H226 lung; NCI-H322M lung; HOP-62 NSCLC; NCI-H460 lung; HOP-92 NSCLC; NCI-H522 lung; A549/ATCC NSCLC; 786-0 renal; COLO 205 colon; DU-145 prostate; K-562 leukemia; MALME-3M melanoma; MDA-MB-231 breast; RXF 393 renal; SF-268 CNS; SF-295 CNS; SF-539 CNS; UACC-257 melanoma; M14 melanoma.
Common to all, as to assay: NCI-60 one-dose screen, 48 h (100 = growth as untreated, 0 = no growth, -100 = all killed)
Conditions in all cases: 10 µM unless noted

For `O=C1C=CC2(NN=C(c3ccccc3)N2c2cccc(Cl)c2)c2cccc(O)c21` (stereo not given), the growth in the assay with NCI-H23 lung was 26.3%; with NCI-H226 lung it was 85.6%; in the assay with NCI-H322M lung, 95.1%; with HOP-62 NSCLC, 37.9%; with NCI-H460 lung, 85.1%; with HOP-92 NSCLC, 110%. Besides, the growth in the assay with NCI-H522 lung was 51.3%; with A549/ATCC NSCLC, 33.2%; with 786-0 renal, 107%; in the assay on COLO 205 colon, 103%; in the assay on DU-145 prostate it was 95.9%; in the assay with K-562 leukemia, 23%. Moreover, the growth in the assay on MALME-3M melanoma was 38.7%; in the assay with MDA-MB-231 breast, 68.6%; in the assay with RXF 393 renal, 118%; in the assay with SF-268 CNS it was 72.4%; with SF-295 CNS, 40.8%; with SF-539 CNS, 33.9%. Moreover, the growth with UACC-257 melanoma was 30.8%; in the assay with M14 melanoma, 53.2%.
For the compound `Cc1cc([C@@H](C)Nc2ccccc2C(=O)O)c2nc(N3CCOCC3)cc(=O)n2c1`, the growth with NCI-H23 lung was 54.8%; in the assay on NCI-H226 lung, 55.4%; with NCI-H322M lung, 39.9%; in the assay with HOP-62 NSCLC, 37.5%; with NCI-H460 lung, 22.6%; with HOP-92 NSCLC, 13.7%. Moreover, the growth is 42.3% in the assay with NCI-H522 lung; 32% in the assay with A549/ATCC NSCLC; 18.6% in the assay on 786-0 renal; -5.47% (active) in the assay on COLO 205 colon; 57.2% in the assay on DU-145 prostate; 66.9% with K-562 leukemia. Moreover, the growth is 40.7% in the assay with MALME-3M melanoma; 60.3% in the assay with MDA-MB-231 breast; -21.1% (active) in the assay with RXF 393 renal; 47.6% with SF-268 CNS; 9.97% (active) in the assay with SF-295 CNS; 19.7% in the assay with SF-539 CNS. The growth in the assay on UACC-257 melanoma was 32.8%; with M14 melanoma, 45.9%.
Consider `COCCN1CCN(Cc2ccc(-c3n[nH]c4c3C(=O)c3c(NC(=O)NN5CCOCC5)cccc3-4)cc2)CC1`, for which the growth in the assay with NCI-H23 lung is -33.7% (active); in the assay on NCI-H226 lung, 6.04% (active); with NCI-H322M lung it was -13.1% (active); in the assay with HOP-62 NSCLC, -30.7% (active); in the assay with NCI-H460 lung, -68.7% (active); in the assay with HOP-92 NSCLC it was 39.7%. Further, the growth with NCI-H522 lung is -34.1% (active); with A549/ATCC NSCLC, -42.4% (active); with 786-0 renal it was 5.39% (active); in the assay on COLO 205 colon, -64.5% (active); in the assay on DU-145 prostate it was 4.89% (active); with K-562 leukemia, -0.714% (active). Moreover, the growth in the assay on MALME-3M melanoma is -63.1% (active); with MDA-MB-231 breast, -18.1% (active); with RXF 393 renal, -87.4% (active); with SF-268 CNS it was 6.61% (active); in the assay with SF-295 CNS, 2.78% (active); in the assay on SF-539 CNS, -86.2% (active). Further, the growth with UACC-257 melanoma is -19.1% (active); in the assay on M14 melanoma it was -52.6% (active).
On to `CCc1cnn2c(NCc3ccc[n+]([O-])c3)cc(N3CCCC[C@H]3CCO)nc12`, for which the growth is -23.3% (active) with NCI-H23 lung; -6.42% (active) with NCI-H226 lung; -0.876% (active) in the assay with NCI-H322M lung; -33.2% (active) with HOP-62 NSCLC; 1.82% (active) in the assay with NCI-H460 lung; -20.2% (active) in the assay with HOP-92 NSCLC. Moreover, the growth with NCI-H522 lung was -42.2% (active); in the assay on A549/ATCC NSCLC, -13.4% (active); in the assay on 786-0 renal, 7.96% (active); in the assay on COLO 205 colon, -62.5% (active); in the assay with DU-145 prostate it was 5.68% (active); with K-562 leukemia, 1.85% (active). The growth with MALME-3M melanoma was -46.3% (active); with MDA-MB-231 breast it was 2.67% (active); in the assay on RXF 393 renal it was -64.6% (active); in the assay with SF-268 CNS, 3.65% (active); in the assay on SF-295 CNS, 3.11% (active); in the assay with SF-539 CNS, -48.1% (active). The values for the growth in the assay with UACC-257 melanoma and with M14 melanoma were -42.4% (active) and -42.5% (active), respectively.
Regarding `O=C(NOCCO)c1cc(CN2OCCCC2=O)c(F)c(F)c1Nc1ccc(I)cc1F`, the growth is 22.7% with NCI-H23 lung; 50.9% with NCI-H226 lung; 15.4% in the assay with NCI-H322M lung; 36.8% in the assay with HOP-62 NSCLC; 59.4% in the assay on NCI-H460 lung; -20% (active) in the assay with HOP-92 NSCLC. The growth with NCI-H522 lung is 45.8%; in the assay with A549/ATCC NSCLC, 28.9%; in the assay with 786-0 renal, 64.6%; in the assay on COLO 205 colon, 5.72% (active); in the assay with DU-145 prostate, 56.7%; in the assay with K-562 leukemia, 31.2%. Besides, the growth in the assay with MALME-3M melanoma is -2.48% (active); in the assay on MDA-MB-231 breast, 32.2%; in the assay with RXF 393 renal, 24.9%; with SF-268 CNS, 67.5%; in the assay on SF-295 CNS it was 71.6%; in the assay with SF-539 CNS, 55.4%. Also, the growth with UACC-257 melanoma is -13.2% (active); with M14 melanoma it was 9.12% (active).
Consider `O=S1(=O)OC(c2ccc(O)c(Cl)c2)(c2ccc(O)c(Cl)c2)c2ccccc21`, for which the growth in the assay with NCI-H23 lung is 97.8%; with NCI-H226 lung, 93.9%; in the assay with NCI-H322M lung, 107%; in the assay on HOP-62 NSCLC, 99.5%; in the assay with NCI-H460 lung, 101%; in the assay with HOP-92 NSCLC, 60.6%. Further, the growth in the assay with NCI-H522 lung was 93.4%; in the assay on A549/ATCC NSCLC it was 99.1%; in the assay on 786-0 renal it was 110%; in the assay with COLO 205 colon, 103%; in the assay with DU-145 prostate, 103%; in the assay with K-562 leukemia, 113%. The growth in the assay on MALME-3M melanoma is 114%; with MDA-MB-231 breast, 109%; in the assay on RXF 393 renal, 105%; with SF-268 CNS it was 96.9%; with SF-295 CNS, 103%; in the assay on SF-539 CNS, 93.3%. Also, the results for the growth with UACC-257 melanoma and with M14 melanoma were 98.9% and 105%, respectively.
As to `CCN(CC)c1cc2oc3cc(N)cc(=N)c-3nc2cc1C`, the growth in the assay with NCI-H23 lung is 13.9%; with NCI-H226 lung it was 84.9%; with NCI-H322M lung, 91.7%; with HOP-62 NSCLC, 65.3%; in the assay on NCI-H460 lung, 74.6%; with HOP-92 NSCLC, 82.1%. The growth in the assay on NCI-H522 lung is 43.4%; in the assay with A549/ATCC NSCLC, 26.1%; in the assay with 786-0 renal, 62.6%; in the assay with COLO 205 colon, 20.8%; in the assay on DU-145 prostate it was 85.7%; in the assay on K-562 leukemia, 24.9%. Also, the growth is 1.85% (active) in the assay with MALME-3M melanoma; 26.7% in the assay on MDA-MB-231 breast; 86.2% in the assay on RXF 393 renal; 64.5% with SF-268 CNS; 48.1% in the assay with SF-295 CNS; 1.94% (active) in the assay with SF-539 CNS. The results for the growth in the assay with UACC-257 melanoma and in the assay with M14 melanoma were 32.9% and 25.5%, respectively.
As to `O=C(/C=C/c1ccc2c(c1)OCO2)c1c(O)c2ccccc2oc1=O`, the growth was 102% in the assay with NCI-H23 lung; 107% in the assay on NCI-H226 lung; 107% with NCI-H322M lung; 80.9% in the assay with HOP-62 NSCLC; 103% in the assay with NCI-H460 lung; 103% in the assay on HOP-92 NSCLC. Further, the growth is 75.7% with NCI-H522 lung; 76.5% in the assay with A549/ATCC NSCLC; 99.8% with 786-0 renal; 99.3% in the assay with COLO 205 colon; 109% in the assay on DU-145 prostate; 69.4% in the assay with K-562 leukemia. For the same compound, the growth with MALME-3M melanoma was 101%; with MDA-MB-231 breast, 103%; with RXF 393 renal, 135%; with SF-268 CNS, 93.6%; in the assay on SF-295 CNS, 100%; in the assay on SF-539 CNS it was 105%. For the same compound, the growth in the assay on UACC-257 melanoma was 78.1%; in the assay on M14 melanoma, 94.9%.

The values are drawn from PubChem BioAssay (NCI).
